NPR1 antag: human Npr1 receptor antagonism | P16066 | HEK293 hNpr1 GloSensor cGMP, ANP-stimulated luminescence | Potency, µM (highest dose often 46.3 µM), inactives show at the highest dose activity change, negative = inhibition, usual class: inhibitors | actives 1.6% (n = 76,000) | AID 1347048; calls by dose curve; also: % is scaled to controls: 0 for no effect and ±100 for the full control effect; nearly all actives have a fitted effect of over 60% in size
Target sequence (P16066 whole entry, looked up): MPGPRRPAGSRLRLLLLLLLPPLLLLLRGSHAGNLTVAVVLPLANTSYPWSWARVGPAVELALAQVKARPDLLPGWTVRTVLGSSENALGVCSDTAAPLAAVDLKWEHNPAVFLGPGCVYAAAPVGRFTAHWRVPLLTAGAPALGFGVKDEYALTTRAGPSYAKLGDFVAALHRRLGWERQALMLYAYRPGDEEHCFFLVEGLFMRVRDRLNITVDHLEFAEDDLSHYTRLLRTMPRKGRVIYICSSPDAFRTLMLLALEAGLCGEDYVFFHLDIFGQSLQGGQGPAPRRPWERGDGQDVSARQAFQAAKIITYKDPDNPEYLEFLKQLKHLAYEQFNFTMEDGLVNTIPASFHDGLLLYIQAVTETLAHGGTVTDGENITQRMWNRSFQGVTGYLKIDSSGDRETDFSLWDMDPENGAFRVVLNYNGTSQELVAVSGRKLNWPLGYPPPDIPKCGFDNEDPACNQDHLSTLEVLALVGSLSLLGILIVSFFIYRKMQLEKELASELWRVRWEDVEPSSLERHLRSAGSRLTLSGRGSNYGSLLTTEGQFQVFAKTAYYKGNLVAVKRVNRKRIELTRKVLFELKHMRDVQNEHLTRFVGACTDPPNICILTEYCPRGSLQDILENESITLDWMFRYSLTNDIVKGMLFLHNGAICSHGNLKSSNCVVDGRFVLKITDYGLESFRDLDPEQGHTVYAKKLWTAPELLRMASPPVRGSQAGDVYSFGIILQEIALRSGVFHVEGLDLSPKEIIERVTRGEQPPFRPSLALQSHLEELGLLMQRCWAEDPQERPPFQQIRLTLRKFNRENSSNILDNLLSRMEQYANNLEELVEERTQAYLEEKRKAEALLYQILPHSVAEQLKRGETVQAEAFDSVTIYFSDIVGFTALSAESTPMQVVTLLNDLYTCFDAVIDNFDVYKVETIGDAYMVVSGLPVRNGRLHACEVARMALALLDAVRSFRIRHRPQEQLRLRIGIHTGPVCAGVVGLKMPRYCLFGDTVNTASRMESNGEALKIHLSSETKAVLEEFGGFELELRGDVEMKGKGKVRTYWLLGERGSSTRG
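Compound pre-incubated 30 min at room temperature on GloSensor-loaded HEK293 cells stably carrying hNpr1 and the pGS-40F cGMP biosensor. Stimulation uses hNppA at 0.1 nM final; luminescence is taken at baseline and 20 min post-agonist.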
NIH3T3 tox: NIH 3T3 cell cytotoxicity; NIH 3T3 viability, CellTiter-Glo ATP luminescence, 48-72 h; Potency, µM (doses to about 96.7 µM), without a hit: at the top dose activity change, negative = cytotoxicity, most hits filed as inhibitors; actives 4.3% (n = 94,000); AID 1345082; also: % is scaled to controls: 0 for no effect and ±100 for the full control effect; nearly all actives have a fitted effect of over 55% in size
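Viability of NIH 3T3 cells after 48 or 72 hr compound treatment at 37 °C was assessed by CellTiter-Glo, with luminescence imaged following a 10 min room-temperature step.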
HEK293 tox: kills HEK 293 cells; HEK 293 viability, ATP luminescence (CellTiter-Glo), 48-72 h; Potency, µM (highest dose often 115 µM), inactives show top-dose activity change, negative = cytotoxicity, actives largely listed as inhibitors; actives 6.6% (n = 94,000); AID 1345083; also: % is scaled to controls: 0 for no effect and ±100 for the full control effect; nearly all actives have a fitted effect of over 60% in size
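HEK 293 cells seeded at 250 cells/well were exposed to compound for 48 or 72 hr at 37 degree Celsius. Viability taken as ATP content by CellTiter-Glo luminescence.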
FLuc inh-1: inhibitors of firefly (Photinus pyralis) luciferase | Potency, µM (highest dose often 115 µM), most hits filed as inhibitors | actives 2.5% (n = 76,000) | purified P. pyralis luciferase, luminescence, biochemical; also: % is scaled to controls: 0 for no effect and ±100 for the full control effect; nearly all actives have a fitted effect of over 65% in size
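Luminescence read by CCD imaging after purified firefly luciferase (10nM final) was added to substrate buffer holding 10uM D-luciferin and 10uM ATP, pH 7.5, pre-dosed with compound.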
FLuc SDR -ATP: firefly luciferase binding stabilization, ATP absent; shares compounds with FLuc inh-1; Purified FLuc-C-HiBiT, Nano-Glo HiBiT luminescence, no ATP; Potency, µM (highest dose often 32.7 µM), for the others: at the top dose activation (signal gain), actives largely listed as activators; actives 7.8% (n = 1,300); AID 1963318; also: nearly all actives have a fitted effect of over 55% in size
FLuc SDR ATP: stabilizes firefly luciferase with ATP present | shares compounds with FLuc inh-1 | purified FLuc-C-HiBiT + ATP, HiBiT complementation luminescence | Potency, µM (doses to about 32.7 µM), for inactives: at the top dose activation (gain of signal), hits mostly activators | actives 8.7% (n = 1,300) | AID 1963319;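 also: signal reports ligand binding via conformational change of the enzyme rather than luciferase catalysis; % of control where 0% means no effect; nearly all actives have a fitted effect of over 55% in size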
FLuc inh-2: firefly luciferase enzyme inhibition | shares compounds with FLuc inh-1 | purified FLuc-C-HiBiT enzyme, luciferin luminescence | Potency, µM (doses to about 32.7 µM), for inactives: top-dose activity change, negative = inhibition, most hits filed as inhibitors | actives 42% (n = 1,300); also: % is scaled to controls: 0 for no effect and ±100 for the full control effect; nearly all actives have a fitted effect of over 70% in size
Starred values were filed as active, the others as inactive; [ ] = another dose, or the depositor's remark. Most compounds without a hit are left out; they make up all but 11% or so of the library. Unless noted, calls follow the shape of the dose curve; as a rule, active = well fitted curve in the direction sought with a large enough effect; inconclusive = small, poorly fitted or top-dose-only effect, or another doubt; inactive = no such curve, though single readings can be large; an effect the other way counts as inactive or inconclusive. Potency is read from the fitted curve at half-maximal effect.

Cc1csc(NC(=O)c2nc3c(o2)CCN(Cc2ccccc2F)CC3)n1 was read as NPR1 antag -21.5%[70.6 µM], NIH3T3 tox inconclusive, HEK293 tox inconclusive, FLuc inh-1 4.47µM*, FLuc SDR -ATP inconclusive, FLuc SDR ATP 17.7%[49.3 µM] and FLuc inh-2 inconclusive.
Screening CN1CCC(NC[C@H]2Cn3c(-c4ccc5c(c4)OCCO5)cnc3CO2)CC1 returned NPR1 antag -0.5%[70.6 µM], NIH3T3 tox inconclusive, HEK293 tox inconclusive and FLuc inh-1 inactive.
Screening CCn1cc(-c2ccc(F)cc2)cc1C(=O)O returned NPR1 antag -13.0%, NIH3T3 tox -20.1%, HEK293 tox -13.6%, FLuc inh-1 inactive, FLuc SDR -ATP 15.7%, FLuc SDR ATP 10.5% and FLuc inh-2 -7.9%.
O=C(NCc1ccco1)Nc1cccc(-c2ccc(N3CCCC3)nn2)c1 was read as NPR1 antag -21.8%, NIH3T3 tox inconclusive, HEK293 tox inconclusive, FLuc inh-1 7.08µM*, FLuc SDR -ATP inconclusive, FLuc SDR ATP inconclusive and FLuc inh-2 inconclusive.
`O=C(NCc1ccccc1Cl)C1CCN(C(=O)c2ncn3c2COC(c2ccccc2)C3)CC1` (stereo unspecified) gave NPR1 antag -13.8%, NIH3T3 tox 0.5%, HEK293 tox 13.3%, FLuc inh-1 14.1µM*, FLuc SDR -ATP 12.5%, FLuc SDR ATP inconclusive and FLuc inh-2 inconclusive.
`CSC(=S)Nc1ccc(-c2nc3ccc(C)cc3s2)cc1` gave FLuc SDR -ATP 25.0%, FLuc SDR ATP 18.6% and FLuc inh-2 2.48µM*.
Screening Cc1cc(C)cc(NC(=O)C2CCN(C(=O)c3ncn4c3COC(c3ccccc3)C4)CC2)c1 (stereo unspecified) returned NPR1 antag -3.3%, NIH3T3 tox inactive, HEK293 tox 6.3%, FLuc inh-1 8.91µM*, FLuc SDR -ATP 15.6%, FLuc SDR ATP inconclusive and FLuc inh-2 3.13µM*.
For COc1ccc(-c2nc3ccccc3s2)cc1NC(=O)c1cc2ccccc2o1 the results were FLuc SDR -ATP 7.3%, FLuc SDR ATP 6.6% and FLuc inh-2 -4.4%.
For CCOc1ccc(-c2cn3nc(CC(C)C)sc3n2)cc1 the results were FLuc SDR -ATP 25.7%, FLuc SDR ATP 15.5% and FLuc inh-2 4.95µM*.
For CCC(=O)Nc1cc2nn(-c3ccc(C)cc3)nc2cc1C the results were FLuc SDR -ATP inconclusive, FLuc SDR ATP inconclusive and FLuc inh-2 0.394µM*.
For CCc1ccc(C(=O)Nc2ccc3c(N4CCOCC4)ncnc3c2)cc1 the results were NPR1 antag 2.2%, NIH3T3 tox 8.91µM*, HEK293 tox inconclusive, FLuc inh-1 10µM*, FLuc SDR -ATP inconclusive, FLuc SDR ATP inconclusive and FLuc inh-2 7.85µM*.
Screening COc1ccc(-c2nc3ccccc3s2)cc1NC(C)=O returned FLuc SDR -ATP 15.3%, FLuc SDR ATP 15.4% and FLuc inh-2 inconclusive.
COc1ccccc1C(=O)N1CCn2c(nnc2-c2ccc(NC(C)=O)cc2)C1 was read as NIH3T3 tox -14.6% and HEK293 tox inconclusive.
`COc1ccc(CNC(=O)Cn2cccc2C(=O)c2ccccc2C)cc1` gave FLuc SDR -ATP 13.9%, FLuc SDR ATP 13.0% and FLuc inh-2 -10.9%.
`CN1c2cc(C(=O)Nc3ccc4c(c3)OCCO4)ccc2C(=O)N2CCCCC21` (stereo unspecified) gave NPR1 antag -22.3%, NIH3T3 tox inconclusive, HEK293 tox inconclusive, FLuc inh-1 7.94µM*, FLuc SDR -ATP inconclusive, FLuc SDR ATP inconclusive and FLuc inh-2 9.89µM*.
For O=C(NCc1ccc2c(c1)OCO2)C1CCN(C(=O)c2ncn3c2COC(c2ccccc2)C3)CC1 (stereo unspecified) the results were NPR1 antag -24.2%, NIH3T3 tox inactive, HEK293 tox 14.2%, FLuc inh-1 7.94µM*, FLuc SDR -ATP 15.9%, FLuc SDR ATP inconclusive and FLuc inh-2 7µM*.
Screening CC(C)c1noc(-c2nc(-c3ccc4c(c3)OCO4)no2)n1 returned NPR1 antag inconclusive, NIH3T3 tox -23.5%, HEK293 tox inconclusive, FLuc inh-1 3.55µM*, FLuc SDR -ATP 15.7%, FLuc SDR ATP 17.0% and FLuc inh-2 7.85µM*.
`Cc1cn2c(=O)cc(COC(=O)c3cccc(NC(=O)COc4ccccc4Cl)c3)nc2s1` gave FLuc SDR -ATP 12.9%, FLuc SDR ATP 9.89µM* and FLuc inh-2 7µM*.
`Cc1c(-c2ccccc2F)[nH]c2ccc(CNC(=O)C3C=CCN3)cc12` (stereo unspecified) gave NPR1 antag -22.9%, NIH3T3 tox inconclusive, HEK293 tox inconclusive, FLuc inh-1 10µM*, FLuc SDR -ATP 18.9%, FLuc SDR ATP 13.3% and FLuc inh-2 inconclusive.
For Clc1ccccc1Cc1cn2cc(-c3ccccc3)nc2s1 the results were FLuc SDR -ATP inconclusive, FLuc SDR ATP inconclusive and FLuc inh-2 0.442µM*.
For COc1cccc(-c2cn3ncsc3n2)c1 the results were FLuc SDR -ATP 21.6%, FLuc SDR ATP 15.8% and FLuc inh-2 inconclusive.
Screening CCN1C(=O)C2CC3(CCN(Cc4ccc5c(c4)CCO5)CC3)CN2C1=O (stereo unspecified) returned NIH3T3 tox -23.0% and HEK293 tox inconclusive.
COc1ccc(-c2nc3ccccc3s2)cc1NC(=O)c1ccccc1F was read as FLuc SDR -ATP 15.0%, FLuc SDR ATP 7.2% and FLuc inh-2 -15.5%.
`CCOc1ccccc1-c1noc(-c2nc(CC)no2)n1` gave NPR1 antag 2.3%, NIH3T3 tox -0.3%, HEK293 tox inconclusive and FLuc inh-1 inactive.

High-throughput results deposited in PubChem by National Center for Advancing Translational Sciences (NCATS).
